Source: PubChem BioAssay (Tox21)
Several values for one entry are separate records, joined by “and”; a condition that tells them apart may be missing. Equal values may be shown once. Records with an inconclusive call do not appear. Some structures have more than one record in an assay (separate samples or runs), and their calls can disagree. Activity calls are given as the source filed them. Unless noted, the call rests on the fitted dose curve.

Experiments:
[1] = Nuclear factor erythroid 2-related factor 2/antioxidant responsive element (Nrf2/ARE) small molecule agonists: qHTS cell viability counter screen in human keratinocytes (AID 1919968; active means well fitted curve in the direction sought with a large enough effect in the repeat runs; an effect the other way counts as inactive or inconclusive; further: nearly all actives have a fitted effect of over 55% in size; further: potency means the concentration at half of the fitted maximal effect)
In short: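 CellTiter-Fluor fluorescence, read 1 h after reagent, gave viability in the same wells as the ARE-luciferase assay. KeratinoSens cells (1,500/well) had 23 h compound exposure at 37 C/5% CO2 following 5 h plating.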

[2] = Nuclear factor erythroid 2-related factor 2/antioxidant responsive element (Nrf2/ARE) small molecule agonists: luciferase reporter gene qHTS assay in human keratinocytes (AID 1919969); further: nearly all actives have a fitted effect of over 35% in size; further: potency means the concentration at half of the fitted maximal effect
[3] = target: Gonadotropin-releasing hormone receptor (Homo sapiens) (UniProt P30968); assay: Human gonadotropin-releasing hormone receptor (GnRHR) small molecule agonists, calcium flux assay in GnRHR-HEK293 cells (AID 1920063); further: nearly all actives have a fitted effect of over 35% in size
Gonadotropin-releasing hormone receptor (Homo sapiens), sequence (P30968 whole entry, looked up): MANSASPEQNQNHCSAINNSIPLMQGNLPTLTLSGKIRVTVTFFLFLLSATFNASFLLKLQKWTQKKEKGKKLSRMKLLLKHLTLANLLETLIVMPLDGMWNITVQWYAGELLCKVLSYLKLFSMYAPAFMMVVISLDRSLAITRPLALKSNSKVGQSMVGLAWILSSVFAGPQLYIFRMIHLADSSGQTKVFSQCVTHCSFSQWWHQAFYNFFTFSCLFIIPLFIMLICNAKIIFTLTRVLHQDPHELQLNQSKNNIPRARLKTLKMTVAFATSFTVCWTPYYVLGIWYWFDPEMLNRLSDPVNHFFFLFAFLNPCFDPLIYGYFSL
In short: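 Agonist mode: compounds at 15 concentrations, in triplicate, went onto calcium dye-loaded GnRHR-HEK293 cells. Intracellular calcium was then followed as 480/540 nm fluorescence at 1 s intervals over 3 min.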

[4] = target: KiSS-1 receptor (Homo sapiens) (UniProt Q969F8); assay: Human kisspeptin (KISS1R) small molecule agonists, calcium flux assay in KISS1R-HEK293 cells (AID 1920064; active means well fitted curve in the direction sought with a large enough effect in the repeat runs; an effect the other way counts as inactive or inconclusive)
KiSS-1 receptor (Homo sapiens), sequence (Q969F8 whole entry, looked up): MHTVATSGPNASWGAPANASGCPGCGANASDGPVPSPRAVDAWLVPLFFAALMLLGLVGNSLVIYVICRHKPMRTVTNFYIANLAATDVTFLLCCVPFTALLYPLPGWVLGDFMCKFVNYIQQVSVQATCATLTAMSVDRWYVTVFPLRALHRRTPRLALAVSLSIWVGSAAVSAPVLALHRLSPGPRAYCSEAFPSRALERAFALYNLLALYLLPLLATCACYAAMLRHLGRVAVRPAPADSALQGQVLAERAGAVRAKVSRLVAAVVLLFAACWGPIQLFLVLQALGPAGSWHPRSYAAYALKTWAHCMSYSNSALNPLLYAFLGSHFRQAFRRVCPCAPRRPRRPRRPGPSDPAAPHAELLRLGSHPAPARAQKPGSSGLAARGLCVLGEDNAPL
In short: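 Agonist mode: intracellular calcium rise tracked at 1 s intervals over 3 min (480/540 nm) immediately after compound addition to dye-loaded KISS1R-HEK293 stable cells. Each compound tested at 15 concentrations in triplicate.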

[5] = G protein-coupled receptor (GPCR) small molecule agonists, calcium flux assay: HEK293 wild type cell line counter screen (AID 1920065)
In short: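 Calcium flux counter screen: compound added in agonist mode at 15 concentrations in triplicate to dye-loaded parental HEK293 cells. Fluorescence (480/540) read kinetically for 3 min; ATP served as positive control.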

[6] = p53 small molecule agonists, cell-based qHTS assay with human liver microsomes (AID 1963577);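 further: p53 response element beta-lactamase reporter cells with liver microsomes plus NADPH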
In short: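 Steps: plate p53RE-bla cells, incubate 5 h at 37 C; add compound in DMSO; add microsomes (0.5 mg/mL final) and NADPH (0.5 mg/mL final); incubate 16 h at 37 C; add LiveBLAzer, 2 h RT; read fluorescence.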

[7] = p53 small molecule agonists, cell-based qHTS assay with rat liver microsomes (AID 1963578)
In short: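 Metabolic activation is supplied by rat liver microsomes with NADPH (each 0.5 mg/mL final). p53RE-bla cells incubate with compound 16 h at 37 C; reporter activity is measured by LiveBLAzer fluorescence.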

[8] = p53 small molecule agonists, cell-based qHTS assay with human liver microsomes: qHTS cell viability counter screen (AID 1963579); further: nearly all actives have a fitted effect of over 45% in size; further: potency means the concentration at half of the fitted maximal effect
In short: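 After the 460/530 nm beta-lactamase read, CellTiter-Glo was added to the same wells and luminescence measured after 30 min at room temperature, giving viability of p53RE-bla cells treated 16 h with compounds plus microsomes and NADPH.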

[9] = p53 small molecule agonists, cell-based qHTS assay with rat liver microsomes: qHTS cell viability counter screen (AID 1963580); further: nearly all actives have a fitted effect of over 45% in size
In short: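 After the beta-lactamase ratio was read, CellTiter-Glo was added to the same wells and luminescence measured at 30 min; cells had been treated 16 h at 37 C with compounds, rat liver microsomes and NADPH (0.5 mg/mL final each).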

[10] = p53 small molecule agonists, cell-based qHTS assay (AID 1963582; active means well fitted activation curve with a large enough effect in the signal ratio in the repeat runs, not every such curve was filed as active; the % refers to the signal ratio)
In short: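 Read-out is beta-lactamase FRET fluorescence after 2 h at room temperature with LiveBLAzer B/G substrate. p53 response element-bla cells were treated 16 h at 37 C with compounds in DMSO, added 5 h after seeding.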

[11] = cAMP Responsive Elements (CRE) small molecule agonists, cell-based qHTS assay (AID 1963590)
In short: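 Agonist mode: compound added to CRE-bla HEK 293T cells (2,000/well, 18 h after plating) for 3 h at 37 C/5% CO2. Reporter activity detected via FRET beta-lactamase substrate, 2 h room-temperature loading.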

[12] = cAMP Responsive Elements (CRE) small molecule antagonists, cell-based qHTS assay (AID 1963591; active means well fitted inhibition curve with a large enough effect in the signal ratio in the repeat runs, not every such curve was filed as active; the % refers to the signal ratio)
In short: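 Antagonist mode: compounds are added alongside the adenylyl cyclase activator NKH477 (0.25 uM final) to CRE-bla HEK293T cells for 3 h. LiveBLAzer FRET substrate, 2 h at room temperature, reports bla expression.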

[13] = target: Beta-2 adrenergic receptor (Homo sapiens) (UniProt P07550); assay: Adrenergic beta2 receptor (ADRB2) small molecule antagonists, cell-based qHTS assay (AID 1963592); further: series mostly up to about 92 µM; nearly all actives have a fitted effect of over 50% in size
Beta-2 adrenergic receptor (Homo sapiens), sequence (P07550 whole entry, looked up): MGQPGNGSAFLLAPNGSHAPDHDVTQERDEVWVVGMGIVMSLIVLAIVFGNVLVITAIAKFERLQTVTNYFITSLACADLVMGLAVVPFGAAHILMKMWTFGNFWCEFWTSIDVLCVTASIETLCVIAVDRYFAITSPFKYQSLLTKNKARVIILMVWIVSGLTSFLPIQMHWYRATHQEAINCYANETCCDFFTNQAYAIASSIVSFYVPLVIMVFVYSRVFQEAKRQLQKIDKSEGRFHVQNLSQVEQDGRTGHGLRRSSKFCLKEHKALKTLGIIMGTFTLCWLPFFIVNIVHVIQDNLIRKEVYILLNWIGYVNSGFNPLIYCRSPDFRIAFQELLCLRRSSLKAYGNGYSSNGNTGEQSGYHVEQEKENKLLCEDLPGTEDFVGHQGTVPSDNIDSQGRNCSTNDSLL
In short: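 Assay format: CHO-ADRB2 cells, 18-20hr seeding at 37C/5% CO2, then compound plus 1nM isoproterenol agonist mix for 0.5hr RT. Homogeneous time-resolved fluorescence cAMP detection after 1hr, expressed as 665/615 nm ratio.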

[14] = target: Beta-2 adrenergic receptor (Homo sapiens) (UniProt P07550); assay: Adrenergic beta2 receptor (ADRB2) small molecule agonists, cell-based qHTS assay (AID 1963593);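 further: CHO cells stably overexpressing human ADRB2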
In short: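 CHO cells stably over-expressing ADRB2 were plated overnight at 37C, then dosed with compounds plus a stimulation mix containing 100uM IBMX and 25uM Ro-20-1724 for 0.5hr at room temperature. cAMP was measured by HTRF competition, 1hr.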

[15] = target: D(2) dopamine receptor (Homo sapiens) (UniProt P14416); assay: Dopamine D2 receptor (DRD2) small molecule agonists, cell-based qHTS assay (AID 1963594); further: nearly all actives have a fitted effect of over 35% in size
D(2) dopamine receptor (Homo sapiens), sequence (P14416 whole entry, looked up): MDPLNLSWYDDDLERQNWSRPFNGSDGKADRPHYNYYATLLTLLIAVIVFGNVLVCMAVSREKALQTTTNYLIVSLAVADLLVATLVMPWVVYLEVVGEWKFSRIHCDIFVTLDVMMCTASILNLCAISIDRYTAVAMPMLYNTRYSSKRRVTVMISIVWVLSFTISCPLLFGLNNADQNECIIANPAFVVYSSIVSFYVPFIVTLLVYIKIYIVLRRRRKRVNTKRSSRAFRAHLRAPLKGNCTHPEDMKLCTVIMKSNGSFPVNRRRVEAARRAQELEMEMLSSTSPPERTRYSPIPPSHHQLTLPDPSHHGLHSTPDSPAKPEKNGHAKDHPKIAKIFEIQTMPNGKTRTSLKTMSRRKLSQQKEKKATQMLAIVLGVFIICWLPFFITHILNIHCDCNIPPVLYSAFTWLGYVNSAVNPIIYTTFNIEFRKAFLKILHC
In short: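 HEK293 cells stably expressing human DRD2, pre-treated with PDE inhibitor Ro20-1724 (0.1 mM final) and compound 10 min at room temperature, then stimulated with NKH477 (200nM […]) for 30 min. cAMP read by HTRF (665/620 nm).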

[16] = target: D(2) dopamine receptor (Homo sapiens) (UniProt P14416); assay: Dopamine D2 receptor (DRD2) small molecule antagonists, cell-based qHTS assay (AID 1963595; active means well fitted inhibition curve with a large enough effect in the signal ratio in the repeat runs, with a control signal flat; the % refers to the signal ratio)
In short: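 HEK293 cells stably expressing DRD2 were preincubated with 0.1 mM Ro20-1724, then with compound for 10 min at room temperature. Cells were stimulated with 200 nM NKH477 plus 12 nM quinpirole for 30 min, and cAMP was read by HTRF.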

[17] = p53 small molecule agonists, cell-based qHTS assay: qHTS cell viability counter screen (AID 1963581); further: nearly all actives have a fitted effect of over 45% in size
In short: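 Counter screen read by CellTiter-Glo luminescence (ATP content, 30 min at room temperature), run in the same wells as the beta-lactamase reporter read. HCT-116 p53RE-bla cells saw compounds for 16 h at 37 C.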

[18] = target: 5-hydroxytryptamine receptor 2A (Homo sapiens) (UniProt P28223); assay: 5-hydroxytryptamine receptor 2A (HTR2A) small molecule antagonists, cell-based qHTS assay (AID 1963586); further: nearly all actives have a fitted effect of over 45% in size; further: potency means the concentration at half of the fitted maximal effect
5-hydroxytryptamine receptor 2A (Homo sapiens), sequence (P28223 whole entry, looked up): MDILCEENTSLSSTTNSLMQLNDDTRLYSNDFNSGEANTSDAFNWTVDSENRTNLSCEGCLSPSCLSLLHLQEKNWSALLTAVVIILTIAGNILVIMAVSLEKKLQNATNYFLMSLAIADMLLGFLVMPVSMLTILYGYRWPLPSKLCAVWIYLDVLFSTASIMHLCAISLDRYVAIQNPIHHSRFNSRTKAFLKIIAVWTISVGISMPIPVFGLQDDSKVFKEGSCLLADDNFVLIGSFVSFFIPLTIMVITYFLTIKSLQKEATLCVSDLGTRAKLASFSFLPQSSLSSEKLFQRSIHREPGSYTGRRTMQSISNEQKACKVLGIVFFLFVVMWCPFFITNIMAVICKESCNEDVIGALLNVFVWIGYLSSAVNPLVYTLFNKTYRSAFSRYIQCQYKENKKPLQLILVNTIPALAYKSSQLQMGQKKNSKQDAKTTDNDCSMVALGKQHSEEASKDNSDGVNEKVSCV
In short: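 CHO cells stably expressing human HTR2A were plated for 18 h at 37 C, then loaded with calcium dye for 1 h. Compounds were preincubated 5 min at room temperature before DOI (4 nM solution) was added. Kinetic fluorescence was read for 3 min.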

[19] = target: 5-hydroxytryptamine receptor 2A (Homo sapiens) (UniProt P28223); assay: 5-hydroxytryptamine receptor 2A (HTR2A) small molecule agonists, cell-based qHTS assay (AID 1963587); further: nearly all actives have a fitted effect of over 30% in size
In short: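 CHO cells stably expressing human HTR2A, plated 18 h, loaded with calcium dye 1 h at 37 C. Agonist mode: compounds added and intracellular calcium fluorescence recorded kinetically for 2 min at 1 sec intervals.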

[20] = target: Muscarinic acetylcholine receptor M1 (Homo sapiens) (UniProt P11229); assay: Cholinergic receptor muscarinic 1 (CHRM1) small molecule antagonists, cell-based qHTS assay (AID 1963588); further: nearly all actives have a fitted effect of over 40% in size; further: potency means the concentration at half of the fitted maximal effect
Muscarinic acetylcholine receptor M1 (Homo sapiens), sequence (P11229 whole entry, looked up): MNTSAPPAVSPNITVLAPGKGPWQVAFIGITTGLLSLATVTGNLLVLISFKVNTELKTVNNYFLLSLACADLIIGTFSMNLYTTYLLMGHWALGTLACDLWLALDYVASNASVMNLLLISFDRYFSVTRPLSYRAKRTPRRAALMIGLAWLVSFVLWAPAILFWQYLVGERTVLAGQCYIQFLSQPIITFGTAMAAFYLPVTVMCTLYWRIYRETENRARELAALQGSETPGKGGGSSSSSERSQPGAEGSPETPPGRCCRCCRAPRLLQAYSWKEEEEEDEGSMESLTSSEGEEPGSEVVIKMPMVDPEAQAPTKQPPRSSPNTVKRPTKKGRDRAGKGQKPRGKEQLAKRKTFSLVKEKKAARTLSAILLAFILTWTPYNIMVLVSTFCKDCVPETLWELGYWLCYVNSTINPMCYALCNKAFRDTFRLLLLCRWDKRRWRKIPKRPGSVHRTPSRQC
In short: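 Compounds were tested at 15 concentrations in three independent runs. Dye-loaded CHRM1-CHO cells were exposed 5 min at room temperature before stimulation by acetylcholine added at 50nM. Intracellular calcium was read kinetically on FDSS for 3 min.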

Measured: Potency

CN(C)CCN(Cc1cccs1)c1ccccn1
inactive: [1] | [2] | [3] | [4] | [5] | [6] | [7] | [8] | [9] | [10] | [11] | [12] | [13] | [14] | [15] | [16]

CC(=O)[C@@]1(O)CC[C@H]2[C@@H]3C[C@H](C)C4=CC(=O)C=C[C@]4(C)[C@@]3(F)[C@@H](O)C[C@@]21C
inactive: [1] | [2] | [3] | [4] | [5] | [6] | [7] | [8] | [9] | [10] | [11] | [12] | [13] | [14] | [15] | [16]

CCCCCCCCCCCC[N+](C)(C)C
inactive: [2] | [3] | [4] | [5] | [6] | [7] | [8] | [17] | [10] | [18] | [19] | [13] | [14] | [15] | [16]
active: [1] 48.4 µM and 30.6 µM and 48.6 µM | [20] 374 nM and 421 nM and 334 nM

CCCCCCc1ccc(O)cc1O
inactive: [2] | [3] | [4] | [5] | [6] | [7] | [8] | [17] | [10] | [20] | [11] | [13] | [14] | [15] | [16]
48.7 µM (active) and inactive: [1]

OC[C@H]1O[C@@H](Oc2ccc(O)cc2)[C@H](O)[C@@H](O)[C@@H]1O
inactive: [1] | [2] | [3] | [4] | [5] | [6] | [7] | [8] | [17] | [10] | [18] | [19] | [20] | [11] | [12] | [13] | [14] | [15] | [16]

C=C(C)C(=O)OCCCCCCCCCCCC
inactive: [1] | [2] | [3] | [4] | [5] | [6] | [7] | [8] | [9] | [10] | [18] | [19] | [20] | [11] | [13] | [15] | [16]

O=C(O)Cn1c(=O)n(Cc2ccc(Br)cc2F)c(=O)c2ccc(Cl)cc21
inactive: [1] | [2] | [3] | [4] | [5] | [6] | [7] | [8] | [17] | [10] | [19] | [20] | [11] | [13] | [14] | [15] | [16]

CCCCCCCC/C=C\CCCCCCCC(=O)O
inactive: [1] | [2] | [3] | [4] | [5] | [6] | [7] | [8] | [9] | [10] | [18] | [19] | [20] | [11] | [12] | [13] | [14] | [15] | [16]

C[C@]12C=CC(=O)C=C1CC[C@@H]1[C@@H]2C(=O)C[C@@]2(C)[C@H]1CC[C@]2(O)C(=O)CO
inactive: [1] | [2] | [3] | [4] | [5] | [6] | [7] | [9] | [17] | [10] | [11] | [12] | [13] | [14] | [15] | [16]

O=C1CCCCCCCCCCC1
inactive: [1] | [2] | [3] | [4] | [5] | [6] | [7] | [9] | [17] | [10] | [19] | [20] | [11] | [12] | [13] | [14] | [16]

Nc1cc(Cl)c(-c2cc(Cl)c(N)cc2Cl)cc1Cl
active: [1] 27.3 µM and 48.6 µM | [8] 51.3 µM | [18] 5.29 µM
inactive: [3] | [4] | [5] | [6] | [7] | [19] | [20] | [13] | [15] | [16]
3.06 µM (active) and inactive: [2]

OCCOCCOCCO
inactive: [1] | [2] | [3] | [4] | [5] | [6] | [7] | [8] | [10] | [18] | [19] | [20] | [11] | [12] | [14] | [15] | [16]

CC1(C)CC(N)CC(C)(CN)C1 (stereo unspecified)
inactive: [1] | [2] | [3] | [4] | [5] | [6] | [7] | [9] | [10] | [18] | [19] | [20] | [11] | [12] | [13] | [15] | [16]

C=C(C#N)C(=O)OCC
inactive: [1] | [3] | [4] | [5] | [6] | [7] | [9] | [17] | [10] | [18] | [19] | [20] | [11] | [12] | [14] | [15] | [16]
inactive and 68.6 µM (active): [2]

CCCCC(CC)COC(=O)/C=C/c1ccc(OC)cc1 (stereo unspecified)
inactive: [1] | [2] | [3] | [4] | [5] | [6] | [7] | [9] | [17] | [10] | [18] | [19] | [20] | [11] | [12] | [14] | [15] | [16]

CCOC(=O)C(C#N)=C(c1ccccc1)c1ccccc1
inactive: [1] | [2] | [3] | [4] | [5] | [6] | [7] | [9] | [17] | [10] | [18] | [19] | [20] | [11] | [13] | [14] | [15]
